Measured values as given in PubChem BioAssay (EPA / NIEHS).
Active and inactive are the calls of the source. How the source made its calls: active means hit-call score of the fitted dose curve at least 0.9, where 1 is the maximum; inactive means score below 0.9.

Key:
[1] = ATG_EGR_CIS: Attagene CIS-FACTORIAL HepG2 Assay for human Early Growth Response 1 (EGR1) (AID 2282938); conditions: HepG2 Attagene CIS-FACTORIAL EGR reporter mRNA; actives raise or lower the signal
Summary of the method: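 Read-out: fluorescent reporter-mRNA fragments resolved by capillary electrophoresis after RT-PCR, 24 h post-dose in transiently transfected HepG2. Endogenous transcription-factor activity reported via cis-element-regulated reporter units; gain or loss fitted relative to DMSO.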

[2] = ATG_M_19_CIS: Attagene CIS-FACTORIAL HepG2 Assay for M19 Transcription Factor (Internal Marker) (AID 2282939); conditions: HepG2 Attagene CIS-FACTORIAL M19 internal marker reporter; actives raise or lower the signal
Summary of the method: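 HepG2 cells transiently transfected with cis-regulated multiplexed reporter units, dosed 24 h. Reporter mRNA quantified by RT-PCR and capillary electrophoresis; internal background marker fitted bidirectionally versus DMSO.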

[3] = ATG_ERE_CIS: Attagene CIS-FACTORIAL HepG2 Assay for Estrogen Response Element (ERE) (AID 2282940); conditions: HepG2 ERE cis-reporter, Attagene RNA transcript; actives raise or lower the signal
Summary of the method: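 HepG2 cells transiently transfected with multiplexed cis-element reporter units, measuring endogenous transcription factor activity; ERE reporter mRNA quantified after 24 h exposure by RT-PCR, fluorescent labelling, HpaI digestion and capillary electrophoresis. Bidirectional change versus DMSO.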

[4] = ATG_Ets_CIS: Attagene CIS-FACTORIAL HepG2 Assay for human Erythroblast Transformation Specific (ETS) (AID 2282941); conditions: HepG2 ETS cis-reporter transcription; AC50: actives raise or lower the signal unless noted; outcome: actives raise or lower the signal unless noted
Summary of the method: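 Multiplexed reporter transcript profiling: HepG2, 24 h treatment, total RNA to cDNA, PCR, 6-FAM labelling, HpaI cut, capillary electrophoresis. Gain- or loss-of-signal fitted against DMSO.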

[5] = biological target: Hepatocyte nuclear factor 3-beta (Homo sapiens) (UniProt Q9Y261); assay: ATG_FoxA2_CIS: Attagene CIS-FACTORIAL HepG2 Assay for human Forkhead box A2 (FOXA2) (AID 2282942); conditions: HepG2 cis-reporter transcription factor activity, 24 h; actives raise or lower the signal
Summary of the method: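 Readout: fluorescent reporter transcripts resolved by capillary electrophoresis after RT-PCR. Transiently transfected HepG2, 24 h compound exposure, endogenous TF activity at cis promoter elements. Gain or loss of signal fitted relative to DMSO.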

[6] = ATG_FoxO_CIS: Attagene CIS-FACTORIAL HepG2 Assay for human Forkhead box O (FoxO) (AID 2282943); conditions: HepG2 Attagene cis-reporter, FoxO element, mRNA; actives raise or lower the signal
Summary of the method: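 Endogenous transcription factor activity read from multiplexed cis-promoter reporter transcripts in transiently transfected HepG2, 24 h after dosing. Reporter RNA measured via RT-PCR plus capillary electrophoresis of FAM-labeled products; gain or loss relative to DMSO.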

[7] = ATG_GATA_CIS: Attagene CIS-FACTORIAL HepG2 Assay for human GATA Binding Protein (AID 2282944); conditions: HepG2 GATA cis-element reporter, Attagene multiplex mRNA; actives raise or lower the signal
Summary of the method: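 HepG2 cells transiently transfected with multiplexed cis-element reporter units measure endogenous GATA activity; after 24 h compound exposure, reporter mRNA quantified by RT-PCR and capillary electrophoresis. Changes fitted in both directions vs DMSO.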

[8] = ATG_GLI_CIS: Attagene CIS-FACTORIAL HepG2 Assay for human Zinc Finger Protein GLI1 (AID 2282945); conditions: HepG2, Attagene cis-factorial reporter mRNA, GLI element; actives raise or lower the signal
Summary of the method: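 Bidirectional curve fits relative to DMSO, using reporter mRNA levels from RT-PCR plus capillary electrophoresis. Cells were HepG2 transiently carrying cis-regulated reporter constructs, harvested 24 h after dosing.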

[9] = ATG_GRE_CIS: Attagene CIS-FACTORIAL HepG2 Assay for human Glucocorticoid Response Elements (GRE) (AID 2282947); conditions: HepG2 GRE cis-reporter, Attagene multiplex mRNA; AC50: actives raise or lower the signal unless noted; outcome: actives raise or lower the signal unless noted
Summary of the method: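 Reporter transcripts read by RT-PCR with capillary electrophoresis fluorescence after a 24 h chemical exposure of HepG2 cells transiently transfected with multiple cis-element reporter units. Gain or loss fitted against DMSO.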

[10] = ATG_ISRE_CIS: Attagene CIS-FACTORIAL HepG2 Assay for human Interferon Regulatory Factor 1 (IRF1) binding to an Interferon-Stimulated Response Element (ISRE) (AID 2282948); conditions: HepG2 ISRE cis-reporter (Attagene), mRNA transcription readout; actives raise or lower the signal
Summary of the method: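 Signal reflects induction or loss of ISRE-linked reporter mRNA in transiently transfected HepG2 cells after a 24 h treatment, detected by fluorescent RT-PCR fragments on capillary electrophoresis and normalised to DMSO.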

[11] = ATG_M_32_CIS: Attagene CIS-FACTORIAL HepG2 Assay for M32 Transcription Factor (Internal Marker) (AID 2282949); conditions: HepG2 Attagene cis-factorial M32 reporter, mRNA; actives raise or lower the signal;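 further: background control marker of the multiplexed CIS panel rather than a real target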
Summary of the method: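 HepG2 transfectants (cis-regulated reporter transcription units) dosed 24 h. Reporter mRNA by RT-PCR plus CE, analysed as gain or loss relative to DMSO.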

[12] = ATG_M_06_CIS: Attagene CIS-FACTORIAL HepG2 Assay for M06 Transcription Factor (Internal Marker) (AID 2282950); conditions: HepG2 Attagene CIS-FACTORIAL M06 internal marker reporter; actives raise or lower the signal
Summary of the method: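 Internal background marker within multiplexed cis-reporter HepG2 system. Cells transiently transfected, dosed 24 h; reporter mRNA measured by RT-PCR, HpaI digestion and capillary electrophoresis. Bidirectional fit relative to DMSO.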

[13] = biological target: Hypoxia-inducible factor 1-alpha (Homo sapiens) (UniProt Q16665); assay: ATG_HIF1a_CIS: Attagene CIS-FACTORIAL HepG2 Assay for human Hypoxia Inducible Factor 1 (HIF1A) (AID 2282951); conditions: HepG2 Attagene cis-factorial HIF1a reporter transcription; actives raise or lower the signal
Summary of the method: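 RT-PCR/capillary electrophoresis fluorescence readout of reporter transcripts from endogenous-TF-driven cis elements in transfected HepG2 cells, 24 h exposure; activity fitted in both directions against DMSO controls.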

[14] = biological target: Heat shock factor protein 1 (Homo sapiens) (UniProt Q00613); assay: ATG_HSE_CIS: Attagene CIS-FACTORIAL HepG2 Assay for human Heat Shock Transcription Factor 1 (HSE) (AID 2282953); conditions: HepG2 HSE cis-reporter, Attagene RNA transcription; actives raise or lower the signal
Summary of the method: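 HepG2 cells transfected with cis-promoter reporter units sensing endogenous transcription factor activity; reporter mRNA quantified 24 h post-dose by RT-PCR and capillary electrophoresis of 6-FAM-labelled products. Bidirectional fitting against DMSO.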

[15] = ATG_MRE_CIS: Attagene CIS-FACTORIAL HepG2 Assay for human Metal Responsive Element (MRE) (AID 2282954); conditions: HepG2 MRE cis-reporter transcription, Attagene multiplex; actives raise or lower the signal
Summary of the method: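 Endogenous MRE-dependent transcription read as reporter mRNA in transiently transfected human HepG2 cells at 24 h. RNA reverse-transcribed, PCR-amplified, labelled and resolved by capillary electrophoresis; gain or loss relative to DMSO.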

[16] = ATG_PBREM_CIS: Attagene CIS-FACTORIAL HepG2 Assay for human Phenobarbital-responsive Enhancer Module (PBREM) (AID 2282955); conditions: HepG2 PBREM cis-reporter, Attagene multiplexed transcription; actives raise or lower the signal
Summary of the method: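 Reporter mRNA read by RT-PCR, 6-FAM primer extension, HpaI digestion and capillary electrophoresis. Transfected HepG2 cells, 24 h compound exposure. Gain or loss of signal fitted bidirectionally relative to DMSO baseline.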

[17] = biological target: Paired box protein Pax-6 (Homo sapiens) (UniProt P26367); assay: ATG_Pax6_CIS: Attagene CIS-FACTORIAL HepG2 Assay for human Paired Box 6 (PAX6) (AID 2282956); conditions: HepG2 CIS-FACTORIAL PAX6 reporter transcription, RNA readout; actives raise or lower the signal
Summary of the method: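 Values derive from bidirectional curve fitting of reporter mRNA signal relative to DMSO. HepG2 cells bearing transfected cis-regulated MRTUs were exposed for 24 h; transcripts were read by RT-PCR and capillary electrophoresis.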

[18] = ATG_PXRE_CIS: Attagene CIS-FACTORIAL HepG2 Assay for human Pregnane X Receptor Element (PXRE) (AID 2282957); conditions: HepG2 Attagene CIS-FACTORIAL PXRE reporter, mRNA; actives raise or lower the signal
Summary of the method: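 Endogenous transcription factor activity in HepG2 was gauged through induction of reporter mRNA driven by a cis-regulating promoter element, sampled 24 h post-treatment. Activity was fitted in both directions against DMSO negative control.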

[19] = biological target: Bile acid receptor (Homo sapiens) (UniProt Q96RI1); assay: ATG_IR1_CIS: Attagene CIS-FACTORIAL HepG2 Assay for human Nuclear Receptor Subfamily 1 Group H Member 4 (NR1H4), IR1 submotif (AID 2282946); conditions: IR1 reporter transcription, actives raise or lower the signal
Summary of the method: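 HepG2 cells transiently transfected with multiplexed cis-element reporter units read endogenous transcription factor activity. After 24 h compound exposure, reporter mRNA was quantified by RT-PCR, fluorescent labelling, HpaI digestion and capillary electrophoresis; bidirectional fitting versus DMSO baseline.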

[20] = biological target: Hepatocyte nuclear factor 6 (Homo sapiens) (UniProt Q9UBC0); assay: ATG_HNF6_CIS: Attagene CIS-FACTORIAL HepG2 Assay for human Hepatocyte Nuclear Factor 6 (HNF6) (AID 2282952); conditions: HepG2 Attagene cis-factorial HNF6 reporter transcription; actives raise or lower the signal
Summary of the method: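 Endogenous transcription factor activity in human HepG2 liver cells was captured through cis-regulated reporter constructs. After 24 h treatment, reporter mRNA was measured by RT-PCR with capillary electrophoresis, and activity was fitted in both directions relative to DMSO.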

Measured: AC50

Sequence of Hypoxia-inducible factor 1-alpha (Homo sapiens) (Q16665 whole entry, looked up): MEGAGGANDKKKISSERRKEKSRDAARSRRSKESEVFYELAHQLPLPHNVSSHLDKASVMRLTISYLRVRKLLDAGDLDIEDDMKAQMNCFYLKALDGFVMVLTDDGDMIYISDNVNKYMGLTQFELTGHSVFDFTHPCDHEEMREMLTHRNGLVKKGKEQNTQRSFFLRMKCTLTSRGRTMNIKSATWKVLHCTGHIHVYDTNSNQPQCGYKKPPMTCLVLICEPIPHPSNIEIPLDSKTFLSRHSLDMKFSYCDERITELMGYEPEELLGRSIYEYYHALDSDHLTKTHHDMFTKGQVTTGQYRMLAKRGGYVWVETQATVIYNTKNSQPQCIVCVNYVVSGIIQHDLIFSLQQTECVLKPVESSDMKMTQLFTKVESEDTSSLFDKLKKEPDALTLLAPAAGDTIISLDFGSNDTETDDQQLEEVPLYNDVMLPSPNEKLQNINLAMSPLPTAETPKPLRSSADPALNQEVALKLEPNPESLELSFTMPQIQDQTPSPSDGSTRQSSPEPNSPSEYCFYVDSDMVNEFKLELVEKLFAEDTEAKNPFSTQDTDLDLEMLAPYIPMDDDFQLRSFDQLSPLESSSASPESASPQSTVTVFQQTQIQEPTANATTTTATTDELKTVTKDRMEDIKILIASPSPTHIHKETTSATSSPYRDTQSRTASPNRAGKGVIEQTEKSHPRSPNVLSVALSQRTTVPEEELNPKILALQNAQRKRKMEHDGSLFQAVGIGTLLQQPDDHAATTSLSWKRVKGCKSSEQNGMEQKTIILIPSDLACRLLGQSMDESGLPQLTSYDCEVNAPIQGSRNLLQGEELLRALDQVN
Sequence of Hepatocyte nuclear factor 6 (Homo sapiens) (Q9UBC0 whole entry, looked up): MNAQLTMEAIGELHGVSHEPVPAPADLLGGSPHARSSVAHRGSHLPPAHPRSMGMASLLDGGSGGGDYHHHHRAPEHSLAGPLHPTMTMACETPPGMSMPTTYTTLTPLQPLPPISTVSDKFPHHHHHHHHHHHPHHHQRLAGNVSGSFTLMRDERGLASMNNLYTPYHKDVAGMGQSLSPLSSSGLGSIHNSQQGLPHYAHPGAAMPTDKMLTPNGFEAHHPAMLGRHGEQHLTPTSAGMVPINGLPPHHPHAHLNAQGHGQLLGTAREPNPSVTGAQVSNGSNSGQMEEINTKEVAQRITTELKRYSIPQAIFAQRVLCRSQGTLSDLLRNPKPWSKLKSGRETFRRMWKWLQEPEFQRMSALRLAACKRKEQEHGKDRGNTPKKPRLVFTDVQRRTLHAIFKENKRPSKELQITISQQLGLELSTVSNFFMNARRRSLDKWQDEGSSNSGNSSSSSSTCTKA
Sequence of Hepatocyte nuclear factor 3-beta (Homo sapiens) (Q9Y261 whole entry, looked up): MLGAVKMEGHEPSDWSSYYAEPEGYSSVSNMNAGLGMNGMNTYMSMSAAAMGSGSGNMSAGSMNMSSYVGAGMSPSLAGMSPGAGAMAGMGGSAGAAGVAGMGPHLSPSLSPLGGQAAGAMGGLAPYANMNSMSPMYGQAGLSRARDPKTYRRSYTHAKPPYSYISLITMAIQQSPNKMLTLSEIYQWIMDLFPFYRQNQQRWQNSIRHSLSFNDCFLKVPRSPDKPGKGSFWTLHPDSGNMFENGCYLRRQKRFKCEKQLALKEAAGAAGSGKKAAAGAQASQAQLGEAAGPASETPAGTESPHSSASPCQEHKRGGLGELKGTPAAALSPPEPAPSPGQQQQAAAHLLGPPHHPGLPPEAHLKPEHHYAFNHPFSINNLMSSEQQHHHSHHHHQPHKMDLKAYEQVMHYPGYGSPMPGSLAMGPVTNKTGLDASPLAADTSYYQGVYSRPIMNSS
Sequence of Paired box protein Pax-6 (Homo sapiens) (P26367 whole entry, looked up): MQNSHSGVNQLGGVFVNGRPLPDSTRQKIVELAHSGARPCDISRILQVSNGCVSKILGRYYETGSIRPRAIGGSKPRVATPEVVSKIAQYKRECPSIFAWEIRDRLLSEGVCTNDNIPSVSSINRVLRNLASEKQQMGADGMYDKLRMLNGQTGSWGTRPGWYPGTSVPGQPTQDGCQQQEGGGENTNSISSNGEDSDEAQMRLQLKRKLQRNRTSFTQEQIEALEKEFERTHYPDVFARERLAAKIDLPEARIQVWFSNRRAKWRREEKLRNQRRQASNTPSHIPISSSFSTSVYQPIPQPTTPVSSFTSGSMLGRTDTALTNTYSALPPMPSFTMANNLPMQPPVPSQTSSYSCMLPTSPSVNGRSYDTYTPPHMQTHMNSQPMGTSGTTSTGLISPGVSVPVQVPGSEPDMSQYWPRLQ
Sequence of Bile acid receptor (Homo sapiens) (Q96RI1 whole entry, looked up): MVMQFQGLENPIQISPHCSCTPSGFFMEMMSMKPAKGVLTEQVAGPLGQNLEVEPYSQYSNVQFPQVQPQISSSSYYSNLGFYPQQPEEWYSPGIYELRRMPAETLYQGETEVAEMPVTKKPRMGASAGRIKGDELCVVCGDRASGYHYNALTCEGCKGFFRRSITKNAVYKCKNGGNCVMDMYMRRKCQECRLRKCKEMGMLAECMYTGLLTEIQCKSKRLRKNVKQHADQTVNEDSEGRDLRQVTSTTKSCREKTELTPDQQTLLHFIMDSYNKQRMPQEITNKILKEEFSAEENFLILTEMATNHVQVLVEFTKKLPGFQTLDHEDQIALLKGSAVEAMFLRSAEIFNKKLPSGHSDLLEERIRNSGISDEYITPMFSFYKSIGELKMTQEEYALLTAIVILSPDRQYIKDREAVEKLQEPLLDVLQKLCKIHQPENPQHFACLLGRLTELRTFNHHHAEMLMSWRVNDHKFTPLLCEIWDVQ
Sequence of Heat shock factor protein 1 (Homo sapiens) (Q00613 whole entry, looked up): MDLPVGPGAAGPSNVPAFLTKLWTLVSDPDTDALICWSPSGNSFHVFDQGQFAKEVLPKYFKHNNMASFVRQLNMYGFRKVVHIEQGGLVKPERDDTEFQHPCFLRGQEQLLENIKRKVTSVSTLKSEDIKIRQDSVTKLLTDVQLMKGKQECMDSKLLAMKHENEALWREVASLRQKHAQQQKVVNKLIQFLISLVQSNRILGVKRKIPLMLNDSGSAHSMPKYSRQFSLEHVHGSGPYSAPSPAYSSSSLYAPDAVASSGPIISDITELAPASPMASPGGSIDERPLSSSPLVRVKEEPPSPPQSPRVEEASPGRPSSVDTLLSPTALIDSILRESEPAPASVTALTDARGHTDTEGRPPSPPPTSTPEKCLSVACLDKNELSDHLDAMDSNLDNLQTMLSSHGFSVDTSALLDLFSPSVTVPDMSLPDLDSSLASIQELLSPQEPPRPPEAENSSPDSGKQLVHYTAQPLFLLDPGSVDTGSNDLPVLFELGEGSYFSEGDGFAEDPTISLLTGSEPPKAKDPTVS

CCc1cccc(CC)c1N(COC)C(=O)CS(=O)(=O)O
active: [16] 8.56 µM | [18] 3.8 µM
not listed: [19] | [20]
inactive: all other assays above

CC[N+](CC)(CC)Cc1ccccc1
not listed: [8] | [14]
inactive: all other assays above

CCCCCCc1ccc(N)cc1
active: [3] 5.06 µM | [10] 26.9 µM
not listed: [6] | [14]
inactive: all other assays above

Nc1ccn([C@@H]2O[C@H](CO)[C@@H](O)C2O)c(=O)n1 (some centres not stated)
not listed: [6] | [14]
inactive: all other assays above
